We go through 26 compounds from PubChem BioAssay.

Structures are written as SMILES. Values joined by “and” are separate entries in the source; they are usually repeats but may differ in a detail not shown here. Equal entries are not always repeated. Results filed as inconclusive are left out. Active and inactive are the calls of the source. Unless noted, no cut-off is given here; in the data, nearly all actives have AC50 up to about 30 µM.

Test [1] in a line: growth inhibition of DIPG glioma cells, dose response, cell-based, SU-DIPG-XIII, MIPE4.0, CellTiter-Glo, qHTS (AID 1347061; cut-off not given, nearly all actives have AC50 up to about 37 µM;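 note: cells exposed to compound for 48 hours before readout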). The conditions noted are these: SU-DIPG-XIII viability, CellTiter-Glo ATP luminescence. On the technique in general: Cellular ATP, detected with luciferase, serves as a proxy for viable cell number.
Test [2] in a line: growth inhibition of DIPG glioma cells, dose response, cell-based, JHH-DIPG-1, MIPE4.0, CellTiter-Glo, qHTS (AID 1347062; cut-off not given, nearly all actives have AC50 up to about 27 µM;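 for AC50: cells exposed to compound for two days before readout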). The conditions noted are these: JHH-DIPG-1 viability, CellTiter-Glo ATP luminescence.
Test [3] can be described thus: growth inhibition of DIPG glioma cells, dose response, cell-based, SU-DIPG-IV, MIPE4.0, CellTiter-Glo, qHTS (AID 1347063).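 Note: compound exposure lasted 48 hours before the viability readout.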 The conditions noted are these: SU-DIPG-IV viability, CellTiter-Glo ATP luminescence.
A short description of test [4]: SU-DIPG-VI glioma cell viability, MIPE4.0 library, CellTiter-Glo luminescence, qHTS (AID 1347066).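 Note: cells exposed to compound for 48 hours before readout.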 The conditions noted are these: CellTiter-Glo ATP luminescence.
Test [5] in a line: JHH-DIPG-1 glioma cell viability, MIPE5.0 library, CellTiter-Glo luminescence, qHTS (AID 1347067; cut-off not given, nearly all actives have AC50 up to about 26 µM;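 note: cells exposed to compound for 48 hours before readout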). Conditions: JHH-DIPG-1 glioma viability, CellTiter-Glo ATP luminescence.
A short description of test [6]: SU-DIPG-XXV glioma cell viability, MIPE5.0 library, qHTS (AID 1347068; cut-off not given, nearly all actives have IC50 up to about 30 µM).
Test [7] in a line: sensitizers of A549 cells to miR-34 induction, primary screen, imaging, A549 dox-inducible miR-34, nuclei and caspase counts (AID 1347080;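 active = compounds whose cell count with miR-34 switched on is under 0.7 times the count with it off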). Conditions: A549 miR-34 inducible, Hoechst nuclei count, 48 h.
Test [8] in a line: survival rescue of mitochondrial mutant cells in low glucose, primary screen, MELAS cybrids, Rieske KO mouse fibroblasts, CellTiter-Glo (AID 1508586;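 active = mean z-score across replicates of 1.96 or higher in either the MELAS or the Rieske mutant cell line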;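 note: z relative to plate mean and SD of compound and empty wells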).
Test [9] can be described thus: modifiers of HSF1 nuclear foci, imaging, Selleck Cancer Library (AID 1347162; in the data active = plate-normalised HSF1 focus index below about 0.46). Conditions: human cells, at 10 µM; SSMD: measured here: HSF1 foci SSMD mean; cell count: measured here: cell number; plate-normalised HSF1 focus index: stronger effect = lower value.
[10] abbreviates: stronger effect = lower value, cell number ratio, induced over uninduced.
[11] abbreviates: measured here: relative caspase fold change +Dox/-Dox.
Setting [12] is: measured here: total cells with miR-34 induction, stronger effect = lower value.
[13] abbreviates: measured here: total cells without miR-34 induction.
Where [14] appears, read: MELAS cybrid survival, CellTiter-Glo 48 h, stronger effect = higher value.
The mark [15] stands for this setting: Rieske KO mouse fibroblast survival, CellTiter-Glo 72 h.

In the case of `CCC(CC)[C@H](NC(C)=O)[C@@H]1[C@H](O)[C@@H](C(=O)O)C[C@H]1N=C(N)N`, the compound was called inactive in test [1], in [2], in test [3] and in test [4].

Turning to `CNC(=O)CN1CCC(Oc2cc3c(Nc4cccc(Cl)c4F)ncnc3cc2OC)CC1`, the compound was called inactive in test [1], in test [2], in test [3], in test [4], in test [5] and in test [6]. Further, the fold change in test [7] (setting [10]) was 0.965 (inactive); in [7] (setting [11]), 1.05. Besides, the cell count in [7] (setting [12]) worked out at 5230; in test [7] (setting [13]), 5420. Moreover, the z-score is -0.464 (inactive) in [8] (setting [14]) and -0.429 in [8] (setting [15]).

As for `CCCCCCCCCCCCc1ccc(S(=O)(=O)Nc2nncs2)cc1`, the compound was classed as inactive in test [1], in [2], in test [3], in [4] and in test [6]. The fold change is 0.927 (inactive) in [7] (setting [10]) and 1.16 in test [7] (setting [11]). The cell count in test [7] (setting [12]) came out at 8010; in test [7] (setting [13]), 8650. For the same compound, the z-score was 0.533 (inactive) in test [8] (setting [14]) and 0.0837 in test [8] (setting [15]).

Regarding `N[C@H]1CN(c2c(F)cc3c(=O)c(C(=O)O)cn(C4C[C@H]4F)c3c2Cl)CC12CC2` (some centres not stated), the compound was called inactive in [1], in [2], in test [3] and in test [4].

A word on the AC50: it is the concentration giving half of the maximal activity seen. `CC(=O)N1CCN(c2ccc(OCc3nn(C)c(C)c3-c3cccc4c(CCCOc5cccc6ccccc56)c(C(=O)O)n(Cc5cccnc5)c34)cc2)CC1`: the AC50 in test [1] was 9.35 µM (active); in test [2], 1.66 µM (active); in test [3], 1.66 µM (active); in test [4], 1.48 µM (active).

Take `CC(C)CN(C[C@@H](O)[C@H](Cc1ccccc1)NC(=O)O[C@H]1CO[C@H]2OCC[C@H]21)S(=O)(=O)c1ccc(N)cc1`: the AC50 in test [1] was 20.9 µM (active); in [4], 23.5 µM (active). For the same compound, the compound was classed as inactive in test [2] and in test [3]. The figures for the z-score in test [8] (setting [14]) and in test [8] (setting [15]) were 0.705 (inactive) and 0.765, respectively.

With `Cc1ccn(-c2ccc(-c3ncco3)cc2)c(=O)c1-c1ccc2nc(N)ncc2c1`, the outcome in test [1], in [2], in test [3], in test [4] and in test [5] was inactive.

With `N#CC[C@H](C1CCCC1)n1cc(-c2ncnc3[nH]ccc23)cn1`, the compound was called inactive in [1], in [2], in test [3], in test [4] and in test [6]. Also, the SSMD in test [9] was 3.63. The cell count in [9] came to 7430. Besides, the plate-normalised HSF1 focus index in test [9] is 1.23 (inactive).

`Nc1ncnc2c1ncn2[C@@H]1O[C@@H](CO)[C@H](O)[C@@H]1O`: the call in test [1], in test [2], in test [3] and in [4] was inactive.

`O=C(Nc1cc2cc[nH]c2cn1)c1ccccc1`: the AC50 in test [1] is 14.8 µM (active); in [2], 5.9 µM (active); in test [3], 3.32 µM (active); in [4], 14.8 µM (active). Also, the fold change in test [7] (setting [10]) is 0.982 (inactive); in [7] (setting [11]), 0.194. Further, the cell count in [7] (setting [12]) is 8430; in [7] (setting [13]), 8590. For the same compound, the z-score is -0.697 (inactive) in test [8] (setting [14]) and -2.76 in [8] (setting [15]).

On to `Nc1nc2[nH]cc(CCc3ccc(C(=O)N[C@@H](CCC(=O)O)C(=O)O)cc3)c2c(=O)[nH]1`, for which the call in [1], in [2], in test [3], in [4], in test [5] and in test [6] was inactive. For the same compound, the fold change in test [7] (setting [10]) is 1.36 (inactive); in test [7] (setting [11]), 0.473. The cell count was determined as 3100 in test [7] (setting [12]), 2280 in test [7] (setting [13]) and 7280 in test [9]. This compound also had an SSMD in test [9] of -2.05. In addition, the plate-normalised HSF1 focus index in test [9] is 0.87 (inactive). The values for the z-score in [8] (setting [14]) and in test [8] (setting [15]) were -0.725 (inactive) and -0.391, respectively.

Consider `N#CC(=C(O)c1ccc(Cl)cc1Cl)c1nc2cc(Cl)ccc2c(=O)[nH]1`, for which the outcome in [1], in test [2], in test [3] and in test [4] was inactive.

For the compound `C/C=C1\C2C=C(C)CC1(N)c1ccc(=O)[nH]c1C2` (configuration not stated), the compound was called inactive in [1], in test [2], in [3] and in [4]. Besides, the fold change in test [7] (setting [10]) was 1.01 (inactive); in test [7] (setting [11]), 0.681. For the same compound, the cell count in test [7] (setting [12]) was 4140; in test [7] (setting [13]), 4110.

Consider `O=C(C=CC#Cc1cccc(NS(=O)(=O)c2ccccc2)c1)NO`, for which the AC50 is 14.8 µM (active) in test [1], 9.35 µM (active) in test [2], 4.18 µM (active) in test [3] and 18.7 µM (active) in [4].

Take `Cn1c(N2CCCCS2(=O)=O)nc(C(=O)NCc2ccc(F)cc2)c(O)c1=O`: the result in test [1], in test [2], in test [3] and in test [4] was inactive. Besides, the figures for the fold change in [7] (setting [10]) and in test [7] (setting [11]) were 0.915 (inactive) and 0.973, respectively. For the same compound, the cell count in test [7] (setting [12]) amounted to 7350; in test [7] (setting [13]), 8040. In addition, the z-score in test [8] (setting [14]) was -0.418 (inactive); in [8] (setting [15]), 0.522.

Regarding `O=C(O)C(O)Cc1ccc(O)c(O)c1` (configuration not stated), the result in test [1], in test [2], in test [3], in test [4] and in test [6] was inactive. Also, the fold change was 0.928 (inactive) in [7] (setting [10]) and 0.6 in test [7] (setting [11]). For the same compound, the values for the cell count in test [7] (setting [12]) and in [7] (setting [13]) were 9530 and 10300, respectively. The results for the z-score in test [8] (setting [14]) and in [8] (setting [15]) were -0.385 (inactive) and 0.0393, respectively.

In the case of `COc1cc2c(cc1OC)[C@@H]1Cc3ccc(OC)c(OC)c3CN1CC2`, the outcome in [1], in [2], in [3] and in [4] was inactive. Also, the values for the fold change in test [7] (setting [10]) and in test [7] (setting [11]) were 0.902 (inactive) and 0.654, respectively. Also, the cell count in [7] (setting [12]) was determined as 9170; in [7] (setting [13]), 10200. Further, the z-score was -0.395 (inactive) in [8] (setting [14]) and 0.428 in [8] (setting [15]).

In the case of `CN(C)c1nc(Cc2ccc(NC(=O)c3ccc(C(F)(F)F)cc3)cc2)nc(N(C)C)c1CC(=O)O`, the call in [1], in test [2], in [3] and in [4] was inactive.

As to `CC(O)C1C(=O)N2C(C(=O)O)=C(SC3CNC(C(=O)N(C)C)C3)C(C)C12` (configuration not stated), the compound was called inactive in test [1], in test [2], in test [3] and in [4]. The fold change is 0.9 (inactive) and 0.956 (inactive) in test [7] (setting [10]); 2.32 and 0.899 in test [7] (setting [11]). Moreover, the cell count in [7] (setting [12]) is 9280 and 7430; in test [7] (setting [13]), 10300 and 7780. Further, the values for the z-score in test [8] (setting [14]) and in test [8] (setting [15]) were -0.432 (inactive) and 0.361, respectively.

Take `COC1=C2C[C@@H](C)C[C@H](OC)[C@H](O)[C@@H](C)/C=C(\C)[C@H](OC(N)=O)[C@@H](OC)/C=C/C=C(\C)C(=O)NC(=CC1=O)C2=O`: the AC50 is 0.372 µM (active) in test [1], 0.296 µM (active) in test [2], 0.526 µM (active) in [3] and 2.35 µM (active) in [4].

As for `C[C@]12C=CC(=O)N[C@@H]1CC[C@@H]1[C@@H]2CC[C@]2(C)[C@@H](C(=O)Nc3cc(C(F)(F)F)ccc3C(F)(F)F)CC[C@@H]12`, the compound was classed as inactive in test [1], in test [2] and in test [3].

`C=C1/C(=C/C=C2\CCCC3(C)[C@@H]([C@H](C)/C=C/C=C/C(O)(CC)CC)CC[C@@H]23)C[C@@H](O)C[C@@H]1O` (some centres not stated): the AC50 in [1] was 18.7 µM (active); in test [2], 20.9 µM (active); in test [3], 16.6 µM (active). In addition, the compound was called inactive in [6].

`N=C1S/C(=C\c2ccc(-c3ccc4c(c3)C(=O)NC4=O)o2)C(=O)N1c1ccc(Br)cc1`: the compound was called inactive in test [1], in [2], in test [3], in [4] and in test [6].

In the case of `O=C(O)C1=NC(C(=O)O)CC(/C=C/N2c3cc(O)c(OC4OC(CO)C(O)C(O)C4O)cc3CC2C(=O)O)=C1` (configuration not stated), the compound was called inactive in [1], in [2], in test [3] and in [4].

As to `Nc1ccn([C@H]2CS[C@@H](CO)O2)c(=O)n1`, the result in test [1], in test [2], in test [3] and in test [4] was inactive.

Take `COC(=O)N[C@H](C(=O)N1CCC[C@H]1c1ncc(-c2ccc(-c3ccc(-c4cnc([C@@H]5CCCN5C(=O)[C@@H](NC(=O)OC)C(C)C)[nH]4)cc3)cc2)[nH]1)C(C)C`: the compound was classed as inactive in test [1] and in test [2]. In addition, the concentration at half-maximal activity (AC50) was 26.4 µM (active) in test [3] and 23.5 µM (active) in [5].
